According to the supplement of paper PMC11732987, “Enantioselective OTUD7B fragment discovery through chemoproteomics screening and high-throughput optimisation” (Communications Chemistry, 2025):

Experiments:
Assay in all cases: log2 ratio of Biotin-Ahx-Ub-VS probe labelling (fragment/DMSO); higher = less target engagement (more negative = stronger competition), active = hit call of the paper (q ≤ 0.05, log2 ratio ≤ -1)
Conditions in all cases: compound concentration: 200 uM; treatment time: 3 h
USP42 = molecular target: T1, USP42 (UniProt Q9H9J4)
T1 sequence (whole entry): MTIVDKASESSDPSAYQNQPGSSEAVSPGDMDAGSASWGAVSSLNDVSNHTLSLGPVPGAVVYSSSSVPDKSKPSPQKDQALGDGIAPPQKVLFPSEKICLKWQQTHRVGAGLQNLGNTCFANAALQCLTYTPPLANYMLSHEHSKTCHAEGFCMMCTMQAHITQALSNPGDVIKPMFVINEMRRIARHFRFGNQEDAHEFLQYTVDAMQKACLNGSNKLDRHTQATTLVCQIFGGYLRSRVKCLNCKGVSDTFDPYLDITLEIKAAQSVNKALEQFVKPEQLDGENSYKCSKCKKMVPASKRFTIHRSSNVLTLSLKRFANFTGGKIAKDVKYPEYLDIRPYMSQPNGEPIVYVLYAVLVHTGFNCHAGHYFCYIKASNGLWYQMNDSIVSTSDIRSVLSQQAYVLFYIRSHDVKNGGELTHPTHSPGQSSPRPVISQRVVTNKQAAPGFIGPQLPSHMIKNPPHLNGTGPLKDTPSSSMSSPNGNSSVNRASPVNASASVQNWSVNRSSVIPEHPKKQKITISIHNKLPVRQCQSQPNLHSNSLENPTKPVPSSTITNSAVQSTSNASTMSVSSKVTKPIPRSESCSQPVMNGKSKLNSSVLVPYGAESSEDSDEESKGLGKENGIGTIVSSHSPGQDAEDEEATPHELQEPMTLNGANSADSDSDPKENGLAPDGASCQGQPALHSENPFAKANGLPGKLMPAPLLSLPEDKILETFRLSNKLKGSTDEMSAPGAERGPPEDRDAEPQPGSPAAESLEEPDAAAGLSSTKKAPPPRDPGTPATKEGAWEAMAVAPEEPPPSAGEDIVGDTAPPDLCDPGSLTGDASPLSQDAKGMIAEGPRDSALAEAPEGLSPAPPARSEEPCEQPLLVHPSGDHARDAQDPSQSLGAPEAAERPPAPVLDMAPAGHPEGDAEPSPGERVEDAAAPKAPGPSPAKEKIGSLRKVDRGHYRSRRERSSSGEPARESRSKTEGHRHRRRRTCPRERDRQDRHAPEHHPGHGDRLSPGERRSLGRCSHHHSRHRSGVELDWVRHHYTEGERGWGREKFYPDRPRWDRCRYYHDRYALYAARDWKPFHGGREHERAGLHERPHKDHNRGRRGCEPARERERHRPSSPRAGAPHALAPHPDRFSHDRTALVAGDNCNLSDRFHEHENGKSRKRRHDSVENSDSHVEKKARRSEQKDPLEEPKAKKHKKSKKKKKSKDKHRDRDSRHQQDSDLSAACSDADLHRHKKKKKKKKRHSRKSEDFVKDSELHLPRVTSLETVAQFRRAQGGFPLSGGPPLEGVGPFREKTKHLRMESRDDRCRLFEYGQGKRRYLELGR
Outline: (§1)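 The table lists average log2 ratios of fragment over vehicle, from an unpaired t-test on global-median-normalised Spectronaut label-free quantities. Proteins with ≥2 unique peptides were used. Samples were HEK293T lysate (495 µg) treated in triplicate with fragment at 200 µM or vehicle for 3 h, then with Biotin-Ahx-Ub-VS (0.5 µM final) for 1 h, with labelled DUBs NeutrAvidin-enriched and run by diaPASEF LC-MS/MS.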

USP46 = USP46 (UniProt P62068)
Sequence of USP46 (P62068 whole entry): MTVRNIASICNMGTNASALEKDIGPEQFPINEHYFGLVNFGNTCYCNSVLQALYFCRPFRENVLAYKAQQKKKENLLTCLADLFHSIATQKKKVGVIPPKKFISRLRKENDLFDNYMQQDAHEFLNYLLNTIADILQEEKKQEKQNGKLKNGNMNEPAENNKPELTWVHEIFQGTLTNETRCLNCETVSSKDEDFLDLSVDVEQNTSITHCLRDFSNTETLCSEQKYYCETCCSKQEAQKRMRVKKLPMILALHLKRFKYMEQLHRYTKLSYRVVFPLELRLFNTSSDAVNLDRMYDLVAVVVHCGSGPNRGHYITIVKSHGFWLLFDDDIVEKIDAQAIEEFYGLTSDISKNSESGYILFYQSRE
Outline: as §1

USP47 = molecular target: T2, USP47 (UniProt Q96K76)
T2 sequence (whole entry): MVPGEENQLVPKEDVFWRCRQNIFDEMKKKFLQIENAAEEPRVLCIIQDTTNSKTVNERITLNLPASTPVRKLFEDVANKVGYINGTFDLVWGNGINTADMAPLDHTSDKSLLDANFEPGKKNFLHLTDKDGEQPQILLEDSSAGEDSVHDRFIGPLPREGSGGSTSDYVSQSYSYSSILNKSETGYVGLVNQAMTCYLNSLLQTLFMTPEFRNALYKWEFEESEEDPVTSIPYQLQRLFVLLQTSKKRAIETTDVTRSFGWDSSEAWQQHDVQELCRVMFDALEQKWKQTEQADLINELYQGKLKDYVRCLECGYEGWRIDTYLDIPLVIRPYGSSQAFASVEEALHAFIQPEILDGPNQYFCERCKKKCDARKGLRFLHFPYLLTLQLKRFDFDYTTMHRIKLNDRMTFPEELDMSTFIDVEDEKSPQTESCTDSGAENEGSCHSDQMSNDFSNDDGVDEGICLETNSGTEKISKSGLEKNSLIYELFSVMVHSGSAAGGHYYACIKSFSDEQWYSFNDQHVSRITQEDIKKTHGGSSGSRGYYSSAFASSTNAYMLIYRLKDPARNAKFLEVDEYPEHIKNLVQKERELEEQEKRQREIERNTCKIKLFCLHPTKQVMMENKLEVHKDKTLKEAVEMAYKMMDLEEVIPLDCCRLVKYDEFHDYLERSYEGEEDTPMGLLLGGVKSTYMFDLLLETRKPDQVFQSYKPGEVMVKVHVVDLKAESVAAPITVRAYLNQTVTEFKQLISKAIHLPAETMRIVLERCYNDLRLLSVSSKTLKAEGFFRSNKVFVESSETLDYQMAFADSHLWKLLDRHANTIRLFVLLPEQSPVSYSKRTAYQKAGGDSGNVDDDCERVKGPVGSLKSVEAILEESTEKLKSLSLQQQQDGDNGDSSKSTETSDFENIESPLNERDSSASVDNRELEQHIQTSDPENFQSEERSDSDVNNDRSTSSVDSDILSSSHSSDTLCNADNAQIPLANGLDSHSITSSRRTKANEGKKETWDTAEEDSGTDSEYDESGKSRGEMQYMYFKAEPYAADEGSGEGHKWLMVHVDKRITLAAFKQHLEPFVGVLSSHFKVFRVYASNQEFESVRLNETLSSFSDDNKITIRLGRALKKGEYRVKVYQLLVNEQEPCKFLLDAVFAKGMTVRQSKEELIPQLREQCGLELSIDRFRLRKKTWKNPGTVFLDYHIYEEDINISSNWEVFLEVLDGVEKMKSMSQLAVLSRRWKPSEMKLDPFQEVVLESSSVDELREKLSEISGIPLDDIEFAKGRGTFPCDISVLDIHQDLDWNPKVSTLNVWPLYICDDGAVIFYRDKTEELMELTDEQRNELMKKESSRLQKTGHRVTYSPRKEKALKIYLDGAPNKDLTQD
Outline: as §1

USP48 = molecular target: T3, USP48 (UniProt Q86UV5)
T3 sequence (whole entry): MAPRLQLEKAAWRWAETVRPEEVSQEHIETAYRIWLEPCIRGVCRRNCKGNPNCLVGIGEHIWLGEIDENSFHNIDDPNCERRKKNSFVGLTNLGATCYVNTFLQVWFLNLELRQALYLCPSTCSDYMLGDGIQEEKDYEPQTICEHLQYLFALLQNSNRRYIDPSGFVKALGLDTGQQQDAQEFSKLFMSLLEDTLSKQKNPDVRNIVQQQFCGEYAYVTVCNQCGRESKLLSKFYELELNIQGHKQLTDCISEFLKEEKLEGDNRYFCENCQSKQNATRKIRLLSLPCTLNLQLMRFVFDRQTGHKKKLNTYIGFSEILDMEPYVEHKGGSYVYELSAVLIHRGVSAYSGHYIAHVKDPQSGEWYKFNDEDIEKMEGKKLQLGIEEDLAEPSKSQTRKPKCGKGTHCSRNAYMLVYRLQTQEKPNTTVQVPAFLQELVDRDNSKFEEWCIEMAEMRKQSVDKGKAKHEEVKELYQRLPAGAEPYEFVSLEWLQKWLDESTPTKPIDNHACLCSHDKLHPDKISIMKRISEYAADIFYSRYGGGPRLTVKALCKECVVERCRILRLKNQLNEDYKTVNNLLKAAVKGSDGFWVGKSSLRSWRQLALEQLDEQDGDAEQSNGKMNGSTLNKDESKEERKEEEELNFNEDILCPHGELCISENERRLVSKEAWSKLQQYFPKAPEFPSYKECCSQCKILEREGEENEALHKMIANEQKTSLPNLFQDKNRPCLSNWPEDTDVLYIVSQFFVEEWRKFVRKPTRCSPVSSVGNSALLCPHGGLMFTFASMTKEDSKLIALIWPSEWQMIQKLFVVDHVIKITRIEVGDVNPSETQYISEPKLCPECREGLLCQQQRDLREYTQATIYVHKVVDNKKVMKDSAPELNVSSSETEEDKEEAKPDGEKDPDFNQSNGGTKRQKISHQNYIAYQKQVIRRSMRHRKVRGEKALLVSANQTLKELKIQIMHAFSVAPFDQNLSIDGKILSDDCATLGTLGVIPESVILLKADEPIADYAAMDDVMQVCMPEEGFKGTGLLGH
Outline: as §1

USP5 = molecular target: T4, USP5 (UniProt P45974)
T4 sequence (whole entry): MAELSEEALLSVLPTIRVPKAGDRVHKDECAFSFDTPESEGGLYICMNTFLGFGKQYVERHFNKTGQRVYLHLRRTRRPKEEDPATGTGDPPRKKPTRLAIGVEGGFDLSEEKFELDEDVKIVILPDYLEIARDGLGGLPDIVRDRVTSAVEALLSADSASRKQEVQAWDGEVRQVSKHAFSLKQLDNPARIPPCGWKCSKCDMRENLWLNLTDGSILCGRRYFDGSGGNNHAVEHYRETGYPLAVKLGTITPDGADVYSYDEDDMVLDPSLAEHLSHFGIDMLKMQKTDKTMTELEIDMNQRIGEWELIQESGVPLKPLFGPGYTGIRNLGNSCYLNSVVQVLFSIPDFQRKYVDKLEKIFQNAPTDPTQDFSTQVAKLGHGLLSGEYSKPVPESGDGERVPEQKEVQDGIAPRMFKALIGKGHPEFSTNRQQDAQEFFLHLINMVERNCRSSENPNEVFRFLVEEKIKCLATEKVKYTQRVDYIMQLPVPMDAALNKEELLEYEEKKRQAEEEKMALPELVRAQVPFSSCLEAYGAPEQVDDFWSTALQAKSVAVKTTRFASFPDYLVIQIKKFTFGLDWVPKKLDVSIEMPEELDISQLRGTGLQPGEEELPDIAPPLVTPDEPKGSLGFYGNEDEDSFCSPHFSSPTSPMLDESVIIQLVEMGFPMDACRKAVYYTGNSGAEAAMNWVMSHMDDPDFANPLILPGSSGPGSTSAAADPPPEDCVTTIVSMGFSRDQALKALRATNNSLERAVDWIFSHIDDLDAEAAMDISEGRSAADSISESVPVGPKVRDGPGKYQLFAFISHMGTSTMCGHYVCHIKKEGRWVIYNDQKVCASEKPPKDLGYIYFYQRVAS
Outline: as §1

USP54 = USP54 (UniProt Q70EL1)
Sequence of USP54 (Q70EL1 whole entry): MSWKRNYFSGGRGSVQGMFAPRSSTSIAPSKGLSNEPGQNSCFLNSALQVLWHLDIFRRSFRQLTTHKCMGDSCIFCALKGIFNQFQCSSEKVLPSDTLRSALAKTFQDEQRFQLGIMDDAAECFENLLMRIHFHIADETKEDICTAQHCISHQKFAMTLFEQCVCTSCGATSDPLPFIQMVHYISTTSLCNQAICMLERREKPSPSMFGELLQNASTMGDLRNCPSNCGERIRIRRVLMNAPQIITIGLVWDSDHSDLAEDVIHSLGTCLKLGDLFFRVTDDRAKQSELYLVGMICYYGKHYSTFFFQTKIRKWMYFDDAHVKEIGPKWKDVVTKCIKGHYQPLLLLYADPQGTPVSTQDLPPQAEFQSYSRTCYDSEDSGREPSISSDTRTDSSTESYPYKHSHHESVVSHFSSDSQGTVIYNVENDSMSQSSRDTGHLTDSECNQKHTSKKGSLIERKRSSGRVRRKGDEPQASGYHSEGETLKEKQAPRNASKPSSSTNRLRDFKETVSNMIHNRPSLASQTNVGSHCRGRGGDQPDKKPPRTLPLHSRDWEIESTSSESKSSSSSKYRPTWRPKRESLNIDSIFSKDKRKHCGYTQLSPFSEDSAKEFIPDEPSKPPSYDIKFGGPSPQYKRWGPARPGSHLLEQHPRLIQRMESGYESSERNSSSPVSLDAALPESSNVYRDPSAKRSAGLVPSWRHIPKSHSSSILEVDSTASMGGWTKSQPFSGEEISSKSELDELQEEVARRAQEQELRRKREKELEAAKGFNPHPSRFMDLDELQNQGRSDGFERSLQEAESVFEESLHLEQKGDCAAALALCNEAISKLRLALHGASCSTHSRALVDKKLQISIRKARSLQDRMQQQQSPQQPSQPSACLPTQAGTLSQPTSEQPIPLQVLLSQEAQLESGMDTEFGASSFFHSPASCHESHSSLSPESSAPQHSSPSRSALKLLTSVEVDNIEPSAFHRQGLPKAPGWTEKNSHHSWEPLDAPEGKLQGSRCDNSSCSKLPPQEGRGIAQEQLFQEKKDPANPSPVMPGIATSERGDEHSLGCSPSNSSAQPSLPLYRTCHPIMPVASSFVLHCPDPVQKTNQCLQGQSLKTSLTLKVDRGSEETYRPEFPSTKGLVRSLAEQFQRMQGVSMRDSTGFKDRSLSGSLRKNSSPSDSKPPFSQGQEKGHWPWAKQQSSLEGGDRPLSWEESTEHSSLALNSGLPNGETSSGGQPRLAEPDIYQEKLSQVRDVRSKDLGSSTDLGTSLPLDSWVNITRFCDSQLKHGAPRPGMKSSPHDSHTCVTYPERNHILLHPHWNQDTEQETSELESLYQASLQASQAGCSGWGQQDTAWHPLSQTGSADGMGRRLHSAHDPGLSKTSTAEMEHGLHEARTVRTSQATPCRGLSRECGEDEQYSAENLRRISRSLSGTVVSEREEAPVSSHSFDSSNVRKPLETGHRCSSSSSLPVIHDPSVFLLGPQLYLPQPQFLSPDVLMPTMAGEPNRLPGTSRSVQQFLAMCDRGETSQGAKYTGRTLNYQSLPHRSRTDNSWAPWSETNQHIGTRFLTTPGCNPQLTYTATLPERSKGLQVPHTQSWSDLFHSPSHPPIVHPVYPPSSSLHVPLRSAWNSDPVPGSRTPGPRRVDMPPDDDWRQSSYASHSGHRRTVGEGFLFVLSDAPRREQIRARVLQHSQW
Outline: as §1

USP7 = USP7 (UniProt Q93009)
Sequence of USP7 (Q93009 whole entry, looked up): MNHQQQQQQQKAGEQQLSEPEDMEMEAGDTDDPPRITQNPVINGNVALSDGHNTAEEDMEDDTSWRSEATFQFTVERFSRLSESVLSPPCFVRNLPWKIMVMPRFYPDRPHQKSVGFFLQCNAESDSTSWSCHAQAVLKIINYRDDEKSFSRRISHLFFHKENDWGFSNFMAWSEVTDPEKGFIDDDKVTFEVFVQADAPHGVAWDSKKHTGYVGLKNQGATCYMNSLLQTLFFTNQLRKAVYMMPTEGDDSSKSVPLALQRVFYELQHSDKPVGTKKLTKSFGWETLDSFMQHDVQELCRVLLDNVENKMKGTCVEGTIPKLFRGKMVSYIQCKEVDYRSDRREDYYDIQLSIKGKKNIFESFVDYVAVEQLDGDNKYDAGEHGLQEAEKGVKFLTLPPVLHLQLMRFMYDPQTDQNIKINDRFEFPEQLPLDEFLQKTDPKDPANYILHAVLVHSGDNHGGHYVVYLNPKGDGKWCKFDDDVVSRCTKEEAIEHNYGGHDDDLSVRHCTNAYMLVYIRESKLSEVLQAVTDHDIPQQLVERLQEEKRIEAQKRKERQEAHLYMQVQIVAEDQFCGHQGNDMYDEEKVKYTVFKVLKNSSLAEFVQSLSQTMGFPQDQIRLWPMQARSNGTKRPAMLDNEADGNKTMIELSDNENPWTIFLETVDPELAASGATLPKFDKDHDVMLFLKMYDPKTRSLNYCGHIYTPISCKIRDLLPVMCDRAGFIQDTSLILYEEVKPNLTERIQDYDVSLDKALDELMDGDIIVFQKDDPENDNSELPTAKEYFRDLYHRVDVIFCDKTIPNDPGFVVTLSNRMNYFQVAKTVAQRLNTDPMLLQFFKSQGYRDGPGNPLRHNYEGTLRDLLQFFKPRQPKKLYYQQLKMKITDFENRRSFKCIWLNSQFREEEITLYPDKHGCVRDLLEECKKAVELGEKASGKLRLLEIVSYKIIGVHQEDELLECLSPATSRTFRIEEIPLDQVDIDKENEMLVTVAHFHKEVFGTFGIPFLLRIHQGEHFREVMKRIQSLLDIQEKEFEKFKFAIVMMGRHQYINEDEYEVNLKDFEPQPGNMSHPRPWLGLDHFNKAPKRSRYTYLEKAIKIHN
Outline: as §1

USP8 = molecular target: T5, USP8 (UniProt P40818)
T5 sequence (whole entry): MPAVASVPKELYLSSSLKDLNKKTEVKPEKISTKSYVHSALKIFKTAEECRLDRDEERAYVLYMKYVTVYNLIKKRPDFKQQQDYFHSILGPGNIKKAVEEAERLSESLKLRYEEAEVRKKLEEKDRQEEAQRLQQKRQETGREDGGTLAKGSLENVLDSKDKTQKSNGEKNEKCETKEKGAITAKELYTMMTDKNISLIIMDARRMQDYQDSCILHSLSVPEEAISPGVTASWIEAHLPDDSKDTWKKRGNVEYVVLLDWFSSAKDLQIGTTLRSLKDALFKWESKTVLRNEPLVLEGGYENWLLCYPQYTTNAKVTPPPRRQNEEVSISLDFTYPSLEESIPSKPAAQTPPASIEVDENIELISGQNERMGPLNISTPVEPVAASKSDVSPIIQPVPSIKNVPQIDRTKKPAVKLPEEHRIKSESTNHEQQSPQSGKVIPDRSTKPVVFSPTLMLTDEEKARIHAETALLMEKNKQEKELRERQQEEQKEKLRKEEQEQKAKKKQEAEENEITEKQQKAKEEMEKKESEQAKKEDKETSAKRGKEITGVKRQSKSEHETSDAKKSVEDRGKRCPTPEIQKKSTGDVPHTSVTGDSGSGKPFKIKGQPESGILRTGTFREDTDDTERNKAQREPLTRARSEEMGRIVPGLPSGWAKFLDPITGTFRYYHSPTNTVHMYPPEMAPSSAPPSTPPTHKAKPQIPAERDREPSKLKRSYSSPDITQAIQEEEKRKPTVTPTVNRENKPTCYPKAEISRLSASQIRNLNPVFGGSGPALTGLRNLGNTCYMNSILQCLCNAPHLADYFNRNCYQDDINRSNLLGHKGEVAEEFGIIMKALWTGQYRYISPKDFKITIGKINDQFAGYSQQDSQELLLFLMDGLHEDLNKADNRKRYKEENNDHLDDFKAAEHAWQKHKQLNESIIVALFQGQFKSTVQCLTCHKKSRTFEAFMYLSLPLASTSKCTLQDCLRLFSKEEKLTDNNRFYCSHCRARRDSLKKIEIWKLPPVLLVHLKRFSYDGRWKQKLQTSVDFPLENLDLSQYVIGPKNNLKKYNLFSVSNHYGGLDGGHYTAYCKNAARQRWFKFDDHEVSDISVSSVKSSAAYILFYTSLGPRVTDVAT
Outline: as §1

USP9X = USP9X (UniProt Q93008)
Outline: as §1

UniProt O00487 = molecular target: UniProt O00487
Sequence of UniProt O00487 (O00487 whole entry): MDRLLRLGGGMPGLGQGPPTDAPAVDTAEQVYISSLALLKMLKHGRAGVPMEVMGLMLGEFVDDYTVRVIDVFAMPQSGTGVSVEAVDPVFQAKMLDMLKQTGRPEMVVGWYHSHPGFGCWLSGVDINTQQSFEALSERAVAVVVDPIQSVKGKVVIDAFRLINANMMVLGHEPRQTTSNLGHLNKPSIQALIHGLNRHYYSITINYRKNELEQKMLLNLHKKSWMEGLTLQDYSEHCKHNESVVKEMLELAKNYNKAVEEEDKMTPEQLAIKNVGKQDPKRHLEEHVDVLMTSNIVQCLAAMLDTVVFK
Outline: as §1

Measured: log2 ratio of Biotin-Ahx-Ub-VS probe labelling

O=C(CN1CCN(C(=O)CCl)CC1)Nc1cccc(F)c1
inactive: USP42 -0.241 | USP46 -0.173 | USP47 -0.178 | USP48 -0.419 | USP5 0.215 | USP54 0.835 | USP7 -0.436 | USP8 -0.23 | USP9X -0.429 | UniProt O00487 0.0211
